Bioassay records as filed in PubChem BioAssay.
The list is not random: actives were taken first. Their share in the collection is about 1.2%.
EPAC2 ag – agonists of human EPAC2 (RAPGEF4). Q8WZA2. EPAC2 activation, biochemical qHTS; response scale: 100% = 6.5 mM cAMP response. Potency, µM (doses to about 154 µM), without a hit: top-dose activation, actives largely listed as activators. 0.079% of 360,000 active. AID 720711; further: nearly all actives have a fitted effect of over 50% in size
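Exchange assay: 100 nM EPAC2 with 250 nM Rap1B-BODIPY-GDP and 50 uM GDP. Fluorescence (ex 480/em 540 nm) read every 5 min for 30 min at room temperature. Data normalized to 6.5 mM cAMP as agonist control.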
USP1 inh – blocks the human USP1/UAF1 deubiquitinase complex; recombinant USP1/UAF1, Ub-Rhodamine cleavage fluorescence; O94782; Potency, µM (doses to about 57.1 µM), inactives show at the top dose activity change, negative = inhibition, most hits filed as inhibitors; 0.23% of 390,000 active; further: on the % scale 0 is the no-effect control and ±100 the full control effect; nearly all actives have a fitted effect of over 60% in size
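USP1/UAF1 complex (1 nM) preincubated 15 min at room temperature with compound, then Ub-Rho substrate (150 nM final) added. Kinetic fluorescence at 480/540 nm over 6 reads at 60 s intervals; 50 mM HEPES pH 7.8, 0.5 mM EDTA, 0.1 mg/ml BSA, 1 mM TCEP, 0.01% Tween-20.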
EPAC1 agonist – activates human EPAC1 exchange factor; O95398; 0.073% of 360,000 active; EPAC1 agonist qHTS, biochemical assay; response scale: 100% = response to 6.5 mM cAMP; Potency, µM (highest dose often 154 µM), for the others: top-dose activation, usual class: activators; further: nearly all actives have a fitted effect of over 60% in size
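Normalized to 6.5 mM cAMP, activity reflects EPAC1-catalysed release of BODIPY-GDP from Rap1B, followed kinetically over 30 min at 480 nm excitation, 540 nm emission. Reaction contained 100 nM EPAC1, 250 nM Rap1B-BODIPY-GDP, 50 uM GDP.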
VDR inhibitor – vitamin D3 receptor (human) inhibition. P11473. 0.93% of 400,000 active. VDR-SRC2-3 peptide fluorescence polarization, 2 h. AID 504847. Potency, µM, for the others: max response, negative = inhibition, actives largely listed as inhibitors; further: on the % scale 0 is the no-effect control and ±100 the full control effect
Target sequence (P11473 whole entry, looked up): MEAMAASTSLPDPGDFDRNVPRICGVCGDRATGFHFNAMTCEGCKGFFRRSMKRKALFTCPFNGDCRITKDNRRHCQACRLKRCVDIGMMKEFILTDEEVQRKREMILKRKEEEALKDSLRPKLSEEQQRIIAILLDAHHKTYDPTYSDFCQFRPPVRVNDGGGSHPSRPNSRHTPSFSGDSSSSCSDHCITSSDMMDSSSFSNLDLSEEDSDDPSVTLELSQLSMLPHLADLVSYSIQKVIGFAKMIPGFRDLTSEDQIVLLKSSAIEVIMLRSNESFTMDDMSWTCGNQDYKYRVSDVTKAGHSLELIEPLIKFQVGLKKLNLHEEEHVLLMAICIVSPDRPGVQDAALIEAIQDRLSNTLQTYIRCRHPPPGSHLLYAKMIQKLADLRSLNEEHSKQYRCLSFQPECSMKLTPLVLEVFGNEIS
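Inhibition of the VDR/SRC2-3 peptide interaction is quantified by fluorescence polarization. Compounds (23 nl, pintool) incubate with the reagents for 2 hours at ambient room temperature.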
EPAC1 antagonist – EPAC1 (human) antagonism | EPAC1 GEF assay, Rap1b-BODIPY-GDP exchange fluorescence | 0.14% of 360,000 active | O95398 | Potency, µM (series often up to 115 µM), for the others: at the highest dose activity change, negative = inhibition, usual class: inhibitors;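 further: plate controls were vehicle for no effect and positive control for full effect; nearly all actives have a fitted effect of over 50% in size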
EPAC2 antag – blocks human EPAC2 exchange factor; Q8WZA2; EPAC2 GEF exchange of Rap1B-BODIPY-GDP, fluorescence; Potency, µM (top dose mostly 114 µM), inactives show at the top dose activity, negative = inhibition, hits mostly inhibitors; 0.18% of 360,000 active; AID 720708; further: on the % scale 0 is the no-effect control and ±100 the full control effect; nearly all actives have a fitted effect of over 45% in size
VDR confirm – inhibits human vitamin D receptor, primary hit validation; shares compounds with VDR inhibitor; Potency, µM, most hits filed as inhibitors; AID 602199; VDR-coactivator inhibition assay, qHTS confirmation; 89% of 840 active
VDR FP – blocks human VDR-coactivator binding in fluorescein assay; shares compounds with VDR inhibitor; VDR-coactivator binding, fluorescein fluorescence polarization; Potency, µM (doses to about 57.1 µM), inactives show at the top dose activity change, negative = inhibition, most hits filed as inhibitors; 48% of 840 active; AID 602200
VDR bla reporter – inhibits human VDR in beta-lactamase reporter cells | shares compounds with VDR inhibitor | VDR beta-lactamase reporter cells, FRET ratio; cells co-treated with VDR agonist LG190178 | Potency, µM (top dose mostly 46.1 µM), inactives show at the highest dose activity change, negative = inhibition, actives largely listed as inhibitors | 23% of 840 active | AID 602202; further: on the % scale 0 is the no-effect control and ±100 the full control effect
VDR cytotox – cell toxicity, VDR inhibitor hit counter-screen | shares compounds with VDR inhibitor | cytotoxicity counter-screen, cell viability, qHTS | Potency, µM (highest dose often 48.3 µM), for inactives: at the top dose activity change, negative = cytotoxicity, most hits filed as cytotoxic | 18% of 840 active | AID 602204;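 further: plate controls were DMSO for no effect and high-concentration cycloheximide for full effect; nearly all actives have a fitted effect of over 75% in size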
Numbers without * were called inactive; [ ] = remark or other dose. The call rests on the fitted dose curve; in most records, active means well fitted curve in the direction sought with a large enough effect; inconclusive means small, poorly fitted or top-dose-only effect, or another doubt; inactive means no such curve, though single readings can be large; an effect the other way counts as inactive or inconclusive. Potency means the concentration at half of the fitted maximal effect.

For CCOC(=O)c1c(S(=O)(=O)N2CCCC(C(=O)NCc3ccc(Cl)cc3)C2)c(C)n(C)c1C (stereo unspecified) the results were USP1 inh -21% and VDR inhibitor 12%.
`CCN(CC)S(=O)(=O)c1ccc(O)c(NS(=O)(=O)c2ccccc2F)c1` gave EPAC2 ag 2%, USP1 inh -12%, EPAC1 agonist -3%, VDR inhibitor 79µM*, EPAC1 antagonist -19%, EPAC2 antag -3%, VDR confirm 17*, VDR FP -20%, VDR bla reporter 2% and VDR cytotox 11%.
For COC(=O)c1c(NC(=O)C(C)Oc2ccc(Cl)cc2Cl)sc2c1CCCC2 (stereo unspecified) the results were USP1 inh -16% and VDR inhibitor inconclusive.
`CC1=NOC(=O)/C1=C\c1ccc(-c2cc(Cl)ccc2Cl)o1` gave EPAC2 ag 1%, USP1 inh -6%, EPAC1 agonist 3%, VDR inhibitor 20µM*, EPAC1 antagonist -12%, EPAC2 antag 79µM*, VDR confirm 3*, VDR FP inconclusive, VDR bla reporter inconclusive and VDR cytotox inconclusive.
`N[C@@H](Cn1ccc(=O)c(O)c1)C(=O)O` gave VDR inhibitor 1%.
Screening O=C(O)c1cccc(CN2C(=O)c3ccccc3C2=O)c1 returned EPAC2 ag 15%, USP1 inh -31%, EPAC1 agonist -1%, VDR inhibitor -15%, EPAC1 antagonist -21% and EPAC2 antag 3%.
For O=C(Nc1ccccc1)Nc1cccc(C(F)(F)F)c1 the results were EPAC2 ag 2%, USP1 inh -16%, EPAC1 agonist 1%, VDR inhibitor 9%, EPAC1 antagonist -2% and EPAC2 antag 3%.
COC(=O)c1ccccc1NC(=O)c1nc(S(=O)(=O)Cc2ccccc2)ncc1Cl was read as EPAC2 ag 12%, USP1 inh -13%, EPAC1 agonist 0%, VDR inhibitor inconclusive, EPAC1 antagonist 8%, EPAC2 antag 12%, VDR confirm 3.2*, VDR FP 3.2µM*, VDR bla reporter 9.2µM* and VDR cytotox 21µM*.
Screening CCCCc1oc2ccccc2c1C(=O)c1cc(I)c(N(CC)CCOCC)c(I)c1 returned VDR inhibitor 3%.
For CCC(=O)OCCNc1cc(Sc2nccn2C)c2nonc2c1[N+](=O)[O-] the results were EPAC2 ag -18%, USP1 inh -14%, EPAC1 agonist -13%, VDR inhibitor 32µM*, EPAC1 antagonist 6%, EPAC2 antag -10%, VDR confirm 21*, VDR FP inconclusive, VDR bla reporter inconclusive and VDR cytotox 15µM*.
`COc1cccc2c1C(=O)c1c(O)c3c(c(O)c1C2=O)C[C@@](O)(C(=O)CO)C[C@@H]3OC1CC(N)C(O)C(C)O1` (stereo partly specified) gave EPAC2 ag -6%, USP1 inh inconclusive, EPAC1 agonist inconclusive, VDR inhibitor inconclusive, EPAC1 antagonist 17% and EPAC2 antag -5%.
For CCn1c(C)cs/c1=N\S(=O)(=O)c1ccccc1 the results were EPAC2 ag 5%, USP1 inh -18%, EPAC1 agonist -3%, VDR inhibitor -23%, EPAC1 antagonist 5% and EPAC2 antag 7%.
Screening O=C(O)CSc1cc(NS(=O)(=O)c2cccc([N+](=O)[O-])c2)c2ccccc2c1O returned EPAC2 ag 112µM*, USP1 inh 18µM*, EPAC1 agonist 24%, VDR inhibitor inconclusive, EPAC1 antagonist inconclusive, EPAC2 antag inconclusive, VDR confirm 5*, VDR FP 2.5µM*, VDR bla reporter inconclusive and VDR cytotox inconclusive.
For COc1ccc(C(=O)/C=C/C(=O)N(CC(=O)NC2CCCCC2)CC2CCCO2)c(O)c1 (stereo unspecified) the results were EPAC2 ag -2%, USP1 inh -12%, EPAC1 agonist -1%, VDR inhibitor 8.9µM*, EPAC1 antagonist -12%, EPAC2 antag -20%, VDR confirm 6.7*, VDR FP inconclusive, VDR bla reporter 13µM* and VDR cytotox 15µM*.
For O=C(NCC(c1ccc2c(c1)OCO2)N1CCN(c2ccccc2)CC1)c1ccccc1 (stereo unspecified) the results were USP1 inh -20% and VDR inhibitor 1%.
For CC1=NNC(=O)/C1=C\c1cn(-c2ccccc2)nc1-c1cccs1 the results were EPAC2 ag 21%, USP1 inh -16%, EPAC1 agonist 21%, VDR inhibitor 10µM*, EPAC1 antagonist -21%, EPAC2 antag 8%[57.1 µM], VDR confirm 3.8*, VDR FP inconclusive, VDR bla reporter 16µM* and VDR cytotox 9.2µM*.
CCOc1ccc(NC(=O)Cn2c(=O)n(CCC(=O)NCCc3ccccc3)c(=O)c3ccccc32)cc1 was read as USP1 inh -20% and VDR inhibitor 2%.
For O=C1CCCC2=C1C1(O)C(=O)c3ccccc3C1(O)O2 (stereo unspecified) the results were EPAC2 ag -2%, USP1 inh -22%, EPAC1 agonist 4%, VDR inhibitor inconclusive, EPAC1 antagonist 0%, EPAC2 antag -5%, VDR confirm 2.5*, VDR FP 2.2µM*, VDR bla reporter 9% and VDR cytotox 12%.
O=C(CCCSc1ccc(Cl)cc1)Nc1cc(S(=O)(=O)N2CCOCC2)ccc1O was read as EPAC2 ag 9%, USP1 inh -11%, EPAC1 agonist -4%, VDR inhibitor inconclusive, EPAC1 antagonist -14%, EPAC2 antag -18%, VDR confirm 4*, VDR FP 3.2µM*, VDR bla reporter -6% and VDR cytotox -9%.
